Laboratory results reported in PubChem BioAssay (EPA / NIEHS).
Results filed as inconclusive are left out. Active and inactive are the calls of the source. The calls were made as follows: active = hit-call score of the fitted dose curve at least 0.9, where 1 is the maximum; inconclusive = response in the unintended direction; inactive = score below 0.9.

experiment: ACEA_ER_AUC_viability: ACEA Biosciences xCELLigence Real-Time Cell Analysis on Estrogen Receptor Agonism for Viability (AID 2283782);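 also: continuous compound exposure with impedance area under curve over 80 h; hit means loss of impedance signal meaning reduced cell growth or viability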
Summary of the method: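 T47D cells preconditioned in phenol red-free RPMI with charcoal-stripped FBS, then dosed with 8-point 1:4 series from 100 uM (up to 0.5% DMSO). Impedance monitored up to ~80 h; area-under-curve loss versus DMSO taken as viability.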

Compound | outcome | AC50
c1ccc2c(c1)ccc1ncccc12 | inactive | 
C=CC(=O)OCCOC(=O)C=C |  | 32.3 µM (active)
CO[Si](CCC1CCC2OC2C1)(OC)OC (stereo unspecified) |  | 37.7 µM (active)
O=C1CCCCCCCCCCC(=O)OCCO1 |  | 68.3 µM (active)
CC1OC1C1CCC2(C)OC2C1 (stereo unspecified) | inactive | 
Cc1ccc2oc(=O)ccc2c1 | inactive | 
O=CC1CC1 |  | 65 µM (active)
O=C1CCCN1CCO | inactive | 
NC(=O)NNC(N)=O | inactive | 
CC(=O)OCCC1CCCCC1 | inactive | 
c1ccc(-c2ccccn2)nc1 |  | 34.1 µM (active)
O=C1CCCCCCCCCCCCCCCO1 | inactive | 
CCCNC(=O)NS(=O)(=O)c1ccc(Cl)cc1 | inactive | 
CCC(C)C=O (stereo unspecified) |  | 39.7 µM (active)
C=COCCCC | inactive | 
C=C(C)C(=O)OCC(C)C | inactive | 
CCc1nccnc1C | inactive | 
CC(C)(C)C1CCCCC1=O (stereo unspecified) |  | 24.8 µM (active)

Compound | outcome | AC50
CCc1c(C(=O)O)c(=O)cnn1-c1ccc(Cl)cc1 |  | 31.4 µM (active)
O=[N+]([O-])c1ccc(CO)cc1 | inactive | 
CCC(CC)C(=O)O | inactive | 
Cc1ccc(N)c([N+](=O)[O-])c1 | inactive | 
Cc1cc(C)c(C)cc1C | inactive | 
O=[N+]([O-])C1(Br)COCOC1 |  | 8.14 µM (active)
Cc1cccc(C(=O)O)c1 | inactive | 
CC(C)C(=O)C(C)C |  | 19.7 µM (active)
Cc1cccc(N)n1 | inactive | 
NC(CO)(CO)CO | inactive | 
C=CCOCC(O)CCl (stereo unspecified) | inactive | 
FC(F)(F)C(=NOCC1OCCO1)c1ccc(Cl)cc1 |  | 74.9 µM (active)
C=CCCCCCCCCC(=O)OCCCC |  | 50 µM (active)
O=C1CCCC(=O)O1 | inactive | 
Cc1ccc(OC(=O)CC(C)C)cc1 |  | 73.8 µM (active)
CCC(Cc1ccccc1)(C(=O)c1ccc(N2CCOCC2)cc1)N(C)C (stereo unspecified) |  | 88.7 µM (active)
S=C(NC1CCCCC1)NC1CCCCC1 | inactive | 
CC1(C)[C@H]2CC[C@]1(C)C(=O)C2 | inactive | 
